About 79,000 compounds went through this panel and 15% of them were active in at least one assay; those are over-represented in the sample as a whole. Unmarked numbers belong to inactive results. The source made the active and inactive calls. Rule as the data show it: active = growth inhibition above about 70%; inactive = the rest.
Experiments:
[1] = NCI Yeast Anticancer Drug Screen. Data for the rad52 strain (AID 147);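 also: 0% = growth of vehicle-treated control cultures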; conditions: S. cerevisiae rad52 mutant growth inhibition, stronger effect = higher value
Outline: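 The repair-mutant yeast strain was incubated with compounds, then growth was read and inhibition derived relative to vehicle.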

[2] = NCI Yeast Anticancer Drug Screen. Data for the wt1 strain (AID 149);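 also: 0% = growth of vehicle-treated wt1 cultures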; conditions: S. cerevisiae wt1 strain (SPY 50644) growth inhibition, stronger effect = higher value
Outline: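 Each compound is tested on wt1 yeast and the loss of growth versus vehicle gives the inhibition value.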

[3] = NCI Yeast Anticancer Drug Screen. Data for the rad50EPP+ strain (AID 151);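 also: 0% = growth of vehicle-treated control cultures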; conditions: S. cerevisiae rad50 mutant strain, stronger effect = higher value
Outline: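 Vehicle-normalised growth inhibition; rad50EPP+ yeast strain, altered in DNA damage repair, compound-treated.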

[4] = NCI Yeast Anticancer Drug Screen. Data for the mgt1 strain (AID 153); conditions: S. cerevisiae mgt1 mutant growth inhibition, stronger effect = higher value
Outline: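 Vehicle-normalized growth inhibition is determined in mgt1 yeast, a strain selected for a defined alteration in DNA repair or cell cycle control.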

[5] = NCI Yeast Anticancer Drug Screen. Data for the rad50 strain (AID 155);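 also: 0% = growth of vehicle-only cultures of the same strain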; conditions: S. cerevisiae rad50 strain growth inhibition, stronger effect = higher value
Outline: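 Vehicle-treated cultures provide the reference for the growth inhibition reported for compound-exposed, repair-deficient yeast.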

[6] = NCI Yeast Anticancer Drug Screen. Data for the mec2-1 strain (AID 157); conditions: S. cerevisiae mec2-1 strain, stronger effect = higher value
Outline: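 Mutant yeast (mec2-1) grown with compound; growth inhibition relative to vehicle control reported.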

[7] = NCI Yeast Anticancer Drug Screen. Data for the rad14 strain (AID 159);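 also: 0% = growth of vehicle-treated control cultures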; conditions: S. cerevisiae rad14 strain growth inhibition, stronger effect = higher value
Outline: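 Inhibition of growth is reported for a repair-deficient yeast mutant following compound treatment, calculated relative to cultures that received vehicle.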

[8] = NCI Yeast Anticancer Drug Screen. Data for the sgs1 mgt1 strain (AID 161);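 also: 0% = growth of cultures given vehicle only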; conditions: S. cerevisiae sgs1 mgt1 strain, stronger effect = higher value
Outline: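 Yeast cells carrying a defined DNA-repair defect were exposed to test compounds. Growth inhibition was measured relative to vehicle-treated controls.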

[9] = NCI Yeast Anticancer Drug Screen. Data for the CLN2oe strain (AID 163);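 also: 0% = growth of vehicle-only control cultures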; conditions: S. cerevisiae CLN2oe strain, stronger effect = higher value
Outline: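 Compounds are applied to yeast harbouring a defined cell-cycle control change; reduced growth compared with vehicle-treated controls gives the value.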

[10] = NCI Yeast Anticancer Drug Screen. Data for the cln2 rad14 strain (AID 165);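 also: 0% = growth equal to vehicle treated cultures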; conditions: S. cerevisiae cln2 rad14 strain, stronger effect = higher value
Outline: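 Readout is yeast growth inhibition versus vehicle-treated controls, using a strain with cln2 and rad14 alterations exposed to compound.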

[11] = NCI Yeast Anticancer Drug Screen. Data for the bub3 strain (AID 167); conditions: S. cerevisiae bub3 mutant strain, stronger effect = higher value
Outline: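 Mutant yeast screening strain plus compound; vehicle-treated cultures serve as the 0% inhibition reference.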

[12] = NCI Yeast Anticancer Drug Screen. Data for the wt2 strain (AID 169); conditions: S. cerevisiae wt2 strain growth inhibition, stronger effect = higher value
Outline: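 Against vehicle-treated controls, the growth of yeast exposed to each compound was compared, and the inhibition was recorded.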

[13] = NCI Yeast Anticancer Drug Screen. Data for the mlh1 strain (AID 171);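 also: 0% = growth of vehicle-treated control cultures of the same strain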; conditions: S. cerevisiae mlh1 strain growth inhibition, stronger effect = higher value
Outline: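 Measured: yeast growth. Reference: vehicle-treated controls. Organism: strain with a defined alteration affecting DNA damage repair or cell cycle control, treated with compound.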

[14] = NCI Yeast Anticancer Drug Screen. Data for the sgs1 strain (AID 173);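 also: 0% = growth of vehicle-only control cultures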; conditions: S. cerevisiae sgs1 mutant, stronger effect = higher value
Outline: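 Each compound was added to cultures of the altered yeast strain. Growth was recorded, and inhibition was derived by comparison with vehicle controls.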

[15] = NCI Yeast Anticancer Drug Screen. Data for the mlh1 rad18 strain (AID 175); conditions: S. cerevisiae mlh1 rad18 strain growth inhibition, stronger effect = higher value
Outline: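 Genetically defined yeast (DNA repair-deficient) exposed to compounds; growth inhibition determined relative to vehicle.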

[16] = NCI Yeast Anticancer Drug Screen. Data for the rad18 strain (AID 177); conditions: S. cerevisiae rad18 mutant growth inhibition, stronger effect = higher value
Outline: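 Vehicle-treated cultures served as the baseline for scoring compound-induced growth inhibition in DNA-repair-mutant yeast.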

[17] = at 5.0 µM (retest, dose inferred, filed as 0.5)
[18] = at 50.0 µM (retest, dose inferred, filed as 5.0)

Question: Which results are given for `Cc1ccc(-c2ccc(Nc3c4ccccc4nc4ccccc34)cc2)cn1`?
Answer: growth inhibition ([1]; at 1.2 µM): 6%; growth inhibition ([1]; at 3.7 µM): 48%; growth inhibition ([1]; at 11.0 µM): 90% (active); growth inhibition ([1]; at 33.0 µM): 95% (active); growth inhibition ([1]; at 100.0 µM): 92% (active); growth inhibition ([2]; at 1.2 µM): 30%; growth inhibition ([2]; at 3.7 µM): 20%; growth inhibition ([2]; at 11.0 µM): 43%; growth inhibition ([2]; at 33.0 µM): 90% (active); growth inhibition ([2]; at 100.0 µM): 67%; growth inhibition ([3]; at 1.2 µM): 22%; growth inhibition ([3]; at 3.7 µM): 44%; growth inhibition ([3]; at 11.0 µM): 85% (active); growth inhibition ([3]; at 33.0 µM): 95% (active); growth inhibition ([3]; at 100.0 µM): 95% (active); growth inhibition ([4]; at 1.2 µM): 4%; growth inhibition ([4]; at 3.7 µM): -5%; growth inhibition ([4]; at 11.0 µM): 7%; growth inhibition ([4]; at 33.0 µM): 83% (active); growth inhibition ([4]; at 100.0 µM): 95% (active); growth inhibition ([5]; at 1.2 µM): 15%; growth inhibition ([5]; at 3.7 µM): 60%; growth inhibition [5, 17]: 81% (active); growth inhibition ([5]; at 11.0 µM): 90% (active); growth inhibition ([5]; at 33.0 µM): 93% (active); growth inhibition [5, 18]: 97% (active); growth inhibition ([5]; at 50.0 µM): 97% (active); growth inhibition ([5]; at 100.0 µM): 88% (active); growth inhibition ([6]; at 1.2 µM): -20%; growth inhibition ([6]; at 3.7 µM): -25%; growth inhibition [6, 17]: 9%; growth inhibition ([6]; at 11.0 µM): 11%; growth inhibition ([6]; at 33.0 µM): 86% (active); growth inhibition [6, 18]: 98% (active); growth inhibition ([6]; at 50.0 µM): 90.4% (active); growth inhibition ([6]; at 100.0 µM): 84% (active); growth inhibition ([7]; at 1.2 µM): -27%; growth inhibition ([7]; at 3.7 µM): -19%; growth inhibition ([7]; at 11.0 µM): -4%; growth inhibition ([7]; at 33.0 µM): 75% (active); growth inhibition ([7]; at 100.0 µM): 59%; growth inhibition [8, 17]: 8%; growth inhibition [8, 18]: 75% (active); growth inhibition ([8]; at 50.0 µM): 80.2% (active); growth inhibition ([9]; at 1.2 µM): 15%; growth inhibition ([9]; at 3.7 µM): 19%; growth inhibition ([9]; at 11.0 µM): 29%; growth inhibition ([9]; at 33.0 µM): 85% (active); growth inhibition ([9]; at 100.0 µM): 73% (active); growth inhibition [10, 17]: 37%; growth inhibition [10, 18]: 70% (active); growth inhibition ([10]; at 50.0 µM): 58.6%; growth inhibition ([11]; at 1.2 µM): -5%; growth inhibition ([11]; at 3.7 µM): -45%; growth inhibition [11, 17]: 5%; growth inhibition ([11]; at 11.0 µM): -12%; growth inhibition ([11]; at 33.0 µM): 79% (active); growth inhibition [11, 18]: 84% (active); growth inhibition ([11]; at 50.0 µM): 25.5%; growth inhibition ([11]; at 100.0 µM): 36%; growth inhibition ([12]; at 1.2 µM): -14%; growth inhibition ([12]; at 3.7 µM): 2%; growth inhibition ([12]; at 11.0 µM): 22%; growth inhibition ([12]; at 33.0 µM): 92% (active); growth inhibition ([12]; at 100.0 µM): 39%; growth inhibition ([13]; at 1.2 µM): 5%; growth inhibition ([13]; at 3.7 µM): 2%; growth inhibition ([13]; at 11.0 µM): 18%; growth inhibition ([13]; at 33.0 µM): 88% (active); growth inhibition ([13]; at 100.0 µM): 72% (active); growth inhibition ([14]; at 1.2 µM): 3%; growth inhibition ([14]; at 3.7 µM): 6%; growth inhibition ([14]; at 11.0 µM): 44%; growth inhibition ([14]; at 33.0 µM): 94% (active); growth inhibition ([14]; at 100.0 µM): 88% (active); growth inhibition [15, 17]: 16%; growth inhibition [15, 18]: 89% (active); growth inhibition ([15]; at 50.0 µM): 90.1% (active); growth inhibition ([16]; at 1.2 µM): 0%; growth inhibition ([16]; at 3.7 µM): -10%; growth inhibition ([16]; at 11.0 µM): 12%; growth inhibition ([16]; at 33.0 µM): 89% (active); growth inhibition ([16]; at 100.0 µM): 86% (active)
